In all, about 33,000 sequences were measured (“E-score (-0.5 to 0.5)”: median about -0.032, highest 2% from about 0.36 on). The list comes from a sample in which the highest values are over-represented; it also holds similar and randomly drawn sequences.
The sequences below were run against T1, Sko1 (UniProt Q02100) (assay: PBM E-score (8-mer binding enrichment) (E-score (-0.5 to 0.5)); higher = stronger / more preferred TF binding). Details: protein concentration: 200 nM; construct: GST-full length.
T1 sequence: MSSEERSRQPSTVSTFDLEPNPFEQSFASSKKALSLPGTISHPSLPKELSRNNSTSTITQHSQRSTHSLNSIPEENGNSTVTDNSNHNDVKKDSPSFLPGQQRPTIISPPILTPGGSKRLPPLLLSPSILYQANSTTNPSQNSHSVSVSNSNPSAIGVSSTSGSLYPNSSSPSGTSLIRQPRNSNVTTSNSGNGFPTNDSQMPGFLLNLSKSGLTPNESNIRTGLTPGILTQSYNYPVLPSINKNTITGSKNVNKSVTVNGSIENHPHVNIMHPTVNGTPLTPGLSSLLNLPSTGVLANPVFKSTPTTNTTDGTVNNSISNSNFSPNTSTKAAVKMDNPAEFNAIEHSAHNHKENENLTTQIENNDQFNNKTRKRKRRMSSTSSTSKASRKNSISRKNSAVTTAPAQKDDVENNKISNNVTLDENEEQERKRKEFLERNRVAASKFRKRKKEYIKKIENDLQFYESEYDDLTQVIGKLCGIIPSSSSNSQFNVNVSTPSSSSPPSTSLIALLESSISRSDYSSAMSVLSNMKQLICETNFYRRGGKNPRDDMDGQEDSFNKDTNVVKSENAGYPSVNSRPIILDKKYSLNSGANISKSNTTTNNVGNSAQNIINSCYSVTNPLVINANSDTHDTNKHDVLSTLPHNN
Experimental: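 Universal 'all 10-mer' protein binding microarrays (Agilent AMADID 015681) probed with GST-tagged S. cerevisiae TFs (full-length or DBD) made by in vitro transcription/translation (PURExpress), about 100-200 nM. Bound TF was detected with fluorescent anti-GST. Each ungapped 8-mer (which stands for itself and its reverse complement) is scored by the PBM enrichment score (E-score), a modified Wilcoxon-Mann-Whitney statistic from -0.5 to +0.5, computed with the Universal PBM Analysis Suite. Scale: above 0.35 generally sequence-specific binding.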

Row | Sequence | PBM E-score
1 | ACGACGAG | 0.00694
2 | GTAATTTA | 0.366
3 | AGTCATGA | 0.0664
4 | GAGCTCCA | -0.129
5 | ACGCCAAG | -0.0349
6 | ACTAATGG | 0.00996
7 | CGCTGACC | -0.15
8 | AGCCGGAG | 0.0107
9 | AATTACAG | 0.113
10 | GAACGTGA | 0.175
11 | CTTTGGGC | -0.121
12 | CTGATGTA | 0.255
13 | CCCTACCA | -0.0655
14 | ACGATGTA | 0.226
15 | ATGTTCTA | 0.0474
16 | ACACGGGG | -0.242
17 | CACGCAAC | 0.379
18 | AGCGTAAC | 0.266
19 | CATTTGCG | 0.179
20 | CTGGCGTC | 0.0837
21 | ACGTCGTA | 0.399
22 | CCGTAAAG | 0.0256

Row | Sequence | PBM E-score
23 | CAATTACA | 0.167
24 | AACCACGC | 0.111
25 | ACTCCTGA | -0.0495
26 | CGTCTGCC | -0.00999
27 | CCGTTTTA | -0.00533
28 | ATGATGCA | 0.376
29 | CAGATCTC | -0.196
30 | CACGTATC | 0.393
31 | AACGTTTA | 0.31
32 | GACCTTAC | 0.0378
33 | GCCAGCAA | -0.205
34 | AGTCGTTA | 0.0683
35 | CGTCATTA | 0.487
36 | CTGTGCTC | 0.0303
37 | GTGAATGA | 0.231
38 | ACTAAGTA | 0.0919
39 | AGACTACA | -0.158
40 | CCATCATA | 0.0672
41 | GGCGTTAA | -0.0249
42 | TACGCAAA | 0.415
43 | CCCACGCA | 0.109
44 | ACGTCTCC | 0.322

Row | Sequence | PBM E-score
45 | ATACGTTA | 0.436
46 | AACGACGG | 0.0454
47 | AGGTACTC | -0.109
48 | GCCCGTAA | 0.172
49 | ACATTCTA | 0.293
50 | AGATGCAT | -0.0801
51 | AGGAGCCC | -0.142
52 | CGTATACC | 0.132
53 | ACTTCGAT | 0.0534
54 | GAGGTTCC | -0.182
55 | AATCTAAC | 0.124
56 | ACGTTAGC | 0.352
57 | AATCAGGT | 0.113
58 | ACACCACG | 0.063
59 | GTCGAACA | -0.00814
60 | GCTTAGCC | -0.313
61 | GAGAACCA | -0.127
62 | CCTACGAC | 0.0224
63 | AATGTCGG | 0.0603
64 | CGCGACTA | -0.0528
65 | AGCCGAAT | -0.104
66 | GTACGGTA | 0.207

Row | Sequence | PBM E-score
67 | CCGTATAA | 0.0514
68 | ATCGTATA | 0.197
69 | GTAGGCTA | 0.0728
70 | AACAGGGT | -0.192
71 | CCATGACA | 0.163
72 | ATGTCATA | 0.41
73 | GCGTCGTA | 0.234
74 | CAGTGACC | -0.18
75 | CCGTACGG | -0.262
76 | ACCTGCAT | -0.13
77 | ATTCAGCA | 0.00168
78 | CTACGGAA | 0.157
79 | GTTGACGA | 0.212
80 | GTGTAATA | 0.221
81 | CCGTCGAC | -0.145
82 | CAACGTCA | 0.47
83 | GCACGTAA | 0.459
84 | ATCGAAGG | 0.0197
85 | TACACTAA | -0.0348
86 | AGACGTAT | 0.441
87 | GACGTCAC | 0.487

Source: the supplement of paper PMC3334620
